Most compounds without a hit are left out; they make up all but 8.7% or so of the library.
PostGolgi yeast: phenotypic screen on post-Golgi transport, primary screen; post-Golgi transport phenotypic cell assay; inhibition, % at 10 µM; 98,000 compounds, 0.9% hits;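 also: yeast cells grown in 1536-well plates; yeast grown about 18 h at 30C before absorbance read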
hDAT+cocaine: changed hDAT dopamine uptake under cocaine IC80, either direction, primary screen, cocaine antagonist project, cell-based, LLC-PK1 hDAT, [14C]-dopamine uptake, MLSMR; Sodium-dependent dopamine transporter (Homo sapiens), Q01959; LLC-PK1 hDAT cells, [14C]-dopamine uptake with cocaine IC80; actives deviate in either direction; B-score at 10 µM; 110,000 compounds, 1.3% hits;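 active = Z score or B-score, a plate-position-corrected score, falls beyond the plate's 99.7% confidence bounds, in either direction; inactive = both scores lie inside the 99.7% bounds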
PostGolgi ctrl: growth inhibition of yeast control strain, primary screen, counter-screen for post-Golgi transport modulator project. inhibition, % at 10 µM. 98,000 compounds, 5% hits. efflux-deficient yeast background strain, growth absorbance A615, 16 h
Cav32 inh: Cav3.2 calcium influx blockers – cell-based, Fluo-4 calcium fluorescence, FDSS, MLSMR library, primary screen | 100,000 compounds, 4% hits | Cav3.2-expressing cells; hits give low values | B-score at 10 µM | AID 449739, 2010 | Voltage-dependent T-type calcium channel subunit alpha-1H (Homo sapiens), O95180;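 active = single-dose well whose peak fluorescence ratio is a statistical outlier from its plate by either plate-standardised score or position-corrected B-score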
TNAP act DEA: human TNAP enzyme activators, primary screen, biochemical, luminescent, intermediate phosphate acceptor level; 64,000 tested, under 10 active; purified TNAP, CDP-star luminescence, 100 mM DEA, 30 min; hits give high values; scale: 0 levamisole-inhibited, 1 vehicle-only enzyme; Alkaline phosphatase, tissue-nonspecific isozyme (Homo sapiens), P05186; activation factor at 20 µM;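 active = activation factor of at least 2 at 20 µM, relative to controls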
Smad3 inh: Smad3/FoxH1 peptide binding inhibitors, primary screen, biochemical, TR-FRET. inhibition, % at 25 µM. 88,000 compounds, 0.29% hits. TR-FRET Smad3/Dy647-FoxH1 peptide binding, europium anti-His. AID 630, 2007;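 active = compounds that reduce the energy-transfer binding signal between the protein and its labelled peptide by more than half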
Target sequence (P84022 whole entry, looked up): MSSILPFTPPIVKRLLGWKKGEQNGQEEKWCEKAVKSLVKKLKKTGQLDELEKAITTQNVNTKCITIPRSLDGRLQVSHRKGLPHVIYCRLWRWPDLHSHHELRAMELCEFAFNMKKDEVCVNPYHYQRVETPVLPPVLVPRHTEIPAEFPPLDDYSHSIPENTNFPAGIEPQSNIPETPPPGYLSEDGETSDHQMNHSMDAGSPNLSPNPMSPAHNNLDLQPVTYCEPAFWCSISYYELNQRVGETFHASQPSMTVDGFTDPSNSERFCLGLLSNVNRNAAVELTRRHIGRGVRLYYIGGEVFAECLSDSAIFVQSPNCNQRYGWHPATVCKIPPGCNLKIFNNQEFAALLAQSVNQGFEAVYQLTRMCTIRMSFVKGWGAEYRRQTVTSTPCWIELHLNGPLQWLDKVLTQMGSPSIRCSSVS
Of the large screens only hits and unclear results are named; the others gave an inactive call. Rule as the data show it, unless noted: active = inhibition above about 30%; inactive = the rest.

Clc1ccc2c(c1)-c1nnc(Br)n1-c1ccccc1S2	Cav32 inh -3.9 (no result: PostGolgi yeast, PostGolgi ctrl, TNAP act DEA)
C1CCC(Nc2nnnn2C2CCCCC2)CC1	none (no result: Cav32 inh)
CCOc1ccc2oc(=O)cc(C)c2c1	PostGolgi ctrl 36 (no result: TNAP act DEA)
Cc1nc(NC(=O)CN(C)S(=O)(=O)c2ccc(Br)cc2)sc1C	Cav32 inh -5.8 (no result: TNAP act DEA)
CC(=O)OC1CCC2(C)C(CCC3C2CC(OC(C)=O)C2(C)C3C[C@@H]3O[C@]4(CC[C@@H](C)CO4)[C@@H](C)C32)C1 (some centres not stated)	none (no result: PostGolgi yeast, PostGolgi ctrl, TNAP act DEA, Smad3 inh)
CC(=O)N1CCN=C1SCc1ccc(Cl)cc1	PostGolgi ctrl 34.5
CCn1c(SCC(=O)NCc2ccc3c(c2)OCO3)nnc1-c1cccs1	none
O=C(Cn1cnc2c(nnn2Cc2ccc(F)cc2)c1=O)NCc1ccco1	Cav32 inh -4.2
COC(=O)c1nc2n(n1)C(c1cc(OC)ccc1OC)C(C(=O)OC1CCCCC1)=C(C)N2 (configuration not stated)	Cav32 inh -4.8 (no result: Smad3 inh)
Cc1onc(-c2c(F)cccc2Cl)c1C(=O)N1C=CC(C(F)(F)Cl)=NCC1	none (no result: TNAP act DEA, Smad3 inh)
COc1ccc(-c2nnc(NC(=O)c3ccc(S(=O)(=O)N4CCCc5ccccc54)cc3)o2)cc1	none (no result: hDAT+cocaine, Cav32 inh)
C/C(CC(=O)Nc1cccc(Cl)c1)=N\NC(=O)Cc1ccc(Cl)cc1	Cav32 inh -9.1 (no result: TNAP act DEA, Smad3 inh)
C=CCc1ccc(OCC(O)CN2CCCCC2)c(OC)c1 (configuration not stated)	none
COc1cccc(=O)c2c(C)n(C)c(C)c12	none
Cc1ccc(-c2ccc(/C=N/N3C(=O)C4C5C=CC(C6CC56)C4C3=O)o2)c([N+](=O)[O-])c1 (configuration not stated)	Cav32 inh -5.1 (no result: TNAP act DEA)
Cn1cc(/C=N/n2cnc3scc(-c4ccccc4)c3c2=O)c2ccccc21	Cav32 inh -4
Cc1ccc(C(=O)c2ccc(N3CCOCC3)c(F)c2)cc1	hDAT+cocaine 4.5 (no result: PostGolgi yeast, PostGolgi ctrl, TNAP act DEA)
CCOC(=O)CNC(=O)c1sc(NC(=O)c2ccccc2F)nc1C	none
CCOc1ccc(-n2c(SCc3ccc(C#N)cc3)nnc2-c2cccnc2)cc1	Cav32 inh -6.8
C=CCCC(=O)Nc1nc(C)c(-c2csc(Nc3cc(OC)ccc3OC)n2)s1	PostGolgi ctrl 32.9 (no result: TNAP act DEA, Smad3 inh)
CC1CN(S(=O)(=O)c2ccc(C(=O)Nc3nnc(-c4ccc5c(c4)CCCC5)o3)cc2)CC(C)O1 (configuration not stated)	Cav32 inh -8.4
CC(C)C[C@H](NC(=O)OC(C)(C)C)C(=O)N/N=C/C1=Cc2ccccc2OC1C (some centres not stated)	Cav32 inh -4.4 (no result: TNAP act DEA)
O=C(Cn1cc2c(n1)CCCC2)N1CCc2ccccc21	PostGolgi ctrl 38.1
c1ccc(-c2nc(-c3ccncc3)no2)cc1	none
Cc1n[nH]c(C)c1S(=O)(=O)N1CCCC(C(=O)N2CCN(c3ccc(Cl)cc3)CC2)C1 (configuration not stated)	PostGolgi ctrl 44.4
CCCCN(CC)S(=O)(=O)c1ccc(C(=O)Nc2nnc(-c3cccs3)o2)cc1	Cav32 inh -4.8
CC(C)NC(=S)Nc1ccc(Oc2ccccc2)cc1	Cav32 inh -4.7 (no result: TNAP act DEA, Smad3 inh)
Cn1c(=O)oc2cc(S(=O)(=O)N3CCCC(C(=O)Nc4ccc5c(c4)OCCO5)C3)ccc21 (configuration not stated)	PostGolgi ctrl 31.0 (no result: Cav32 inh)
O=C(O)CCSc1nc(C(F)(F)F)cc(=O)n1-c1ccccc1	PostGolgi ctrl 30 (no result: TNAP act DEA, Smad3 inh)
Cc1cc2oc(=O)cc(COC(=O)c3cccc(N(C)C)c3)c2cc1C	none (no result: PostGolgi yeast, hDAT+cocaine, PostGolgi ctrl, Cav32 inh)
COc1ccc(CN(C(=O)Cc2c[nH]c3ccccc23)C(C(=O)NC2CCCCC2)c2ccc(C)o2)cc1 (configuration not stated)	Cav32 inh -7.27 (no result: TNAP act DEA, Smad3 inh)
CCCC(C)NC1=NCCCCC1 (configuration not stated)	none (no result: TNAP act DEA)
Clc1ccc2nc(C3CCN(Cc4nnnn4C4CCCCC4)CC3)[nH]c2c1	none (no result: PostGolgi yeast, PostGolgi ctrl, TNAP act DEA)
COc1ccccc1N1CCN(C(=O)CSc2nc3ccccc3o2)CC1	PostGolgi yeast 33 (no result: TNAP act DEA)
COc1ccc(NC(=O)NCCCN2CCCC2=O)c(OC)c1	none (no result: hDAT+cocaine, Cav32 inh, TNAP act DEA)
O=S(=O)(/C=C/c1ccccc1)N1CCN(c2ccc(F)cc2)CC1	none (no result: TNAP act DEA)
COc1ccc(Cl)cc1C(=O)NC(=S)Nc1cc(-c2nc3ccccc3[nH]2)ccc1C	PostGolgi ctrl 35, Cav32 inh -4.8 (no result: TNAP act DEA, Smad3 inh)
CC(Sc1nnc(-c2cccs2)n1Cc1ccccc1)C(=O)NCc1ccc2c(c1)OCO2 (configuration not stated)	Cav32 inh -4.4 (no result: TNAP act DEA)
CC(C)C(C(=O)NCc1ccco1)N(C(=O)CNS(=O)(=O)c1ccc(Cl)cc1)C1CCCC1 (configuration not stated)	Cav32 inh -7.27
NCCCC[C@@H](C(=O)N1CCNCC1)n1cc(CCC(=O)O)nn1	none (no result: PostGolgi yeast, PostGolgi ctrl, TNAP act DEA, Smad3 inh)
COC(=O)NCC(c1cccnc1)N1CCN(c2ccccc2F)CC1 (configuration not stated)	none
COc1ccc(-c2[nH]c(-c3ccc4c(c3)OCO4)nc2-c2ccccc2)cc1	PostGolgi yeast 62, PostGolgi ctrl 34 (no result: TNAP act DEA, Smad3 inh)
O=C(c1ccccc1)[C@H]1[C@H](c2ccccc2)[C@@]2(N=C(c3ccccc3)OC2=O)C2c3ccccc3C=NN21 (some centres not stated)	none (no result: TNAP act DEA)
COc1cc(OC)c2c(-c3ccccc3)cc(=O)oc2c1C(CC(=O)N1CCCC1)c1ccc2c(c1)OCO2 (configuration not stated)	hDAT+cocaine 2.1 (no result: PostGolgi yeast, PostGolgi ctrl, TNAP act DEA, Smad3 inh)
COc1ccc(C(=O)OCC(=O)Nc2cc(C)on2)cc1S(=O)(=O)N1CCOCC1	none (no result: TNAP act DEA)
COC(=O)C1=C(C)N(c2ccc(C)cc2)/C(=C/c2cccs2)C1=O	PostGolgi ctrl 33 (no result: TNAP act DEA, Smad3 inh)
O=C(CSCc1ccc(Br)cc1)N1CCOCC1	none
CCC(=O)N1N=C(c2ccc(NS(C)(=O)=O)cc2)CC1c1ccc(C)cc1 (configuration not stated)	none (no result: TNAP act DEA)
CCc1ccc(N(CC(=O)Nc2nc3ccc(C)cc3s2)S(=O)(=O)c2c(C)noc2C)cc1	PostGolgi ctrl 32 (no result: TNAP act DEA)
COc1cccc(NC(=O)COc2ccc(S(=O)(=O)NC(C)C)cc2)c1	none (no result: PostGolgi yeast, PostGolgi ctrl, Cav32 inh, TNAP act DEA)
CCCCC(c1nnnn1CC1CCCO1)N1CCN(c2cccc(C)c2C)CC1 (configuration not stated)	Cav32 inh -5.8
CC1(C)CC(=O)C2=C(C1)Oc1ncn(Cc3ccco3)c(=N)c1C2c1ccccc1 (configuration not stated)	PostGolgi ctrl 34
COC(=O)C(NC(C)=O)(Nc1nc(C)cs1)C(F)(F)F (configuration not stated)	none (no result: TNAP act DEA)
COc1ccc(S(=O)(=O)N2CCOC2CNC(=O)C(=O)NCCCn2ccnc2)cc1OC (configuration not stated)	none (no result: PostGolgi yeast, PostGolgi ctrl, TNAP act DEA, Smad3 inh)
Cc1cc(C)n(-c2nnc(C)n2/N=C/c2ccco2)n1	none
Cc1cc(=O)oc2cc(OCC#N)ccc12	none
CCCN1CCCc2cc(CN(CCCN3CCOCC3)C(=O)Nc3ccc(OCC)cc3)ccc21	hDAT+cocaine 2.7 (no result: TNAP act DEA)
COCCn1c(SCc2nnc(-c3ccccc3)o2)nc2sc3c(c2c1=O)CCC3	PostGolgi ctrl 96.1 (no result: Smad3 inh)
O=C(NCC1CCCO1)c1cc(-c2ccncc2)nc2ccc(S(=O)(=O)N3CCOCC3)cc12 (configuration not stated)	none
